These results are taken from PubChem BioAssay (NCI).

Structures are written as SMILES. The panel holds about 79,000 compounds, 15% with a hit somewhere; the sample as a whole holds those more often. Unmarked numbers belong to inactive results. Activity calls are given as the source filed them. No stated cut-off is given here; in the data, active means growth inhibition above about 70%; inactive means the rest.

Assay [1] in a line: NCI Yeast Anticancer Drug Screen. Data for the rad50 strain (AID 155).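 Further: 0% = growth of vehicle-only cultures of the same strain.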 The settings on record: S. cerevisiae rad50 strain growth inhibition; at 50.0 µM; hits give high values. The procedure, abridged:
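Cells are treated with compound, grown, and their growth is then scored against vehicle-only cultures of the same repair-deficient yeast strain.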

Assay [2] is described as follows: NCI Yeast Anticancer Drug Screen. Data for the mec2-1 strain (AID 157). The settings on record: S. cerevisiae mec2-1 strain, at 50.0 µM, hits give high values. The procedure, abridged: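 Growth inhibition is read against vehicle-treated controls after compound exposure of the mec2-1 yeast strain, which is defective in DNA damage repair or cell cycle control.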
Assay [3] in a line: NCI Yeast Anticancer Drug Screen. Data for the sgs1 mgt1 strain (AID 161).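 Further: 0% = growth of cultures given vehicle only.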 The settings on record: S. cerevisiae sgs1 mgt1 strain, at 50.0 µM, hits give high values. The procedure, abridged: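 Yeast cells carrying a defined DNA-repair defect were exposed to test compounds. Growth inhibition was measured relative to vehicle-treated controls.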
Assay [4] is described as follows: NCI Yeast Anticancer Drug Screen. Data for the cln2 rad14 strain (AID 165).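 Further: 0% = growth equal to vehicle treated cultures.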 The conditions noted are these: S. cerevisiae cln2 rad14 strain, at 50.0 µM, hits give high values. Put shortly:
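Growth inhibition, relative to vehicle-treated controls, is the read-out. The test organism is a yeast strain with defined genetic alterations, cln2 rad14.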

Assay [5] is described as follows: NCI Yeast Anticancer Drug Screen. Data for the bub3 strain (AID 167). The settings on record: S. cerevisiae bub3 mutant strain, at 50.0 µM, hits give high values. Put shortly: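 Part of a panel of yeast mutants defective in DNA damage repair or cell cycle regulation. Each strain is grown with compound, and inhibition is calculated relative to solvent-treated cultures.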

A short description of assay [6]: NCI Yeast Anticancer Drug Screen. Data for the mlh1 rad18 strain (AID 175). The conditions noted are these: S. cerevisiae mlh1 rad18 strain growth inhibition; at 50.0 µM; hits give high values. The procedure, abridged: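 Cells of a genetically altered yeast strain, deficient in DNA damage repair, were treated with compound. Their growth was then compared with that of vehicle-treated cultures to give inhibition.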

For `O=C(Nc1ccc(C(F)(F)F)cc1)NC(F)(F)F`, the growth inhibition in assay [1] is -61.1%; in assay [2] it was -6.7%; in assay [3] it was -38.1%; in assay [4], -16.6%; in assay [5] it was -3.65%; in assay [6], -46.3%.
Turning to `O=C(/C(N=Nc1ccccc1)=C(\O)c1ccccc1)c1ccccc1`, the growth inhibition in assay [1] is -8.15%; in assay [2], -9.7%; in assay [3], 2.45%; in assay [4], 11.8%; in assay [5], 7.05%; in assay [6] it was -6.2%.
`Cc1cc(C)c2c(c1)CSCc1cc(C)cc(C)c1-2`: the growth inhibition in assay [1] is 15.7%; in assay [2], -2.65%; in assay [3], 19.1%; in assay [4], 10%; in assay [5], 1.05%; in assay [6] it was 16.1%.
`O=C1CCCC2=C1CC1=C(CCCC1=O)N2c1ccccc1`: the growth inhibition in assay [1] is -28.5%; in assay [2], -20.9%; in assay [3] it was 8.7%; in assay [4] it was -0.75%; in assay [5], 12.6%; in assay [6], 12.6%.
As to `CCCCCC(C(O)C#N)C(O)(C(F)(F)F)C(F)(F)F` (stereo unspecified), the growth inhibition in assay [1] was 94.7% (active); in assay [2], 80.7% (active); in assay [3], 58.8%; in assay [4], 80.6% (active); in assay [5] it was 86.2% (active); in assay [6] it was 98% (active).
Regarding `C/C(CC(=O)Nc1ccc(C)c(C)c1)=N\NC(N)=O`, the growth inhibition in assay [1] was -31.9%; in assay [2], -28.6%; in assay [3], -0.7%; in assay [4], -5.35%; in assay [5] it was -22%; in assay [6], -24.2%.
With `COc1ccc(Cc2ccccc2C(=O)c2ccc(OC)cc2)cc1`, the growth inhibition was -14.7% in assay [1]; -13.8% in assay [2]; 0.05% in assay [3]; -4.65% in assay [4]; 4.6% in assay [5]; -14.8% in assay [6].
On to `CCCOC(=O)C(=O)OCCC`, for which the growth inhibition in assay [1] was 2.15%; in assay [2], 21.6%; in assay [3], -23.8%; in assay [4], -6%; in assay [5], -11.3%; in assay [6], -9.2%.
As for `Cc1ccc(N=N/C(=N/NC(=O)c2ccccc2)c2ccc(N(CCC#N)CCC#N)cc2C)cc1`, the growth inhibition in assay [1] is 0.85%; in assay [2] it was 3.3%; in assay [3], -9.65%; in assay [4], -16.3%; in assay [5] it was -3.25%; in assay [6], -40%.
On to `COS(=O)c1cc(Cl)cc(Cl)c1O` (stereo unspecified), for which the growth inhibition is -0.6% in assay [1]; 4.55% in assay [2]; -10.7% in assay [3]; -28.2% in assay [4]; -0.85% in assay [5]; 2.25% in assay [6].
With `CC(=O)OCC1OC(n2ccc(=O)[nH]c2=O)C(NC(=O)C(F)(F)F)C(OC(C)=O)C1OC(C)=O` (stereo unspecified), the growth inhibition in assay [1] is 2.4%; in assay [2], -5.4%; in assay [3], -11.2%; in assay [4], -11.2%; in assay [5], -2.05%; in assay [6], -11.7%.
With `Clc1cc2nn(C3CCCCO3)nc2cc1Cl` (stereo unspecified), the growth inhibition in assay [1] was 0.65%; in assay [2] it was -12.8%; in assay [3], -18.4%; in assay [4] it was -15.9%; in assay [5], 16.9%; in assay [6], -44.8%.
Regarding `COc1cccc(/C=C2\S/C(=N/Nc3nc(C)c(C)s3)NC2=O)c1O`, the growth inhibition is 7.7% in assay [1]; 16.3% in assay [2]; 20.8% in assay [3]; 18% in assay [4]; -8.65% in assay [5]; 2.2% in assay [6].
In the case of `CCCS(=O)(=O)N1CCC(C)CC1`, the growth inhibition in assay [1] was 5.7%; in assay [2], -21.1%; in assay [3], 5.85%; in assay [4] it was -8.65%; in assay [5], -8.55%; in assay [6], 1.6%.
For `CC/C(=N\O)c1ccc2cc(Cl)c3ccccc3c2c1`, the growth inhibition was 21.7% in assay [1]; 25.4% in assay [2]; 44.5% in assay [3]; 8.75% in assay [4]; 54.2% in assay [5]; 31.9% in assay [6].
As to `CCN(CC)CN1C(=O)C2C3C=CC(C2C1=O)C1C2C(=O)N(CN(CC)CC)C(=O)C2C31` (stereo unspecified), the growth inhibition was 2.8% in assay [1]; -25.6% in assay [2]; -27.6% in assay [3]; -9.15% in assay [4]; -47.5% in assay [5]; -45.9% in assay [6].
On to `O=C(O)CSc1ccccc1`, for which the growth inhibition was 39.5% in assay [1]; 18.4% in assay [2]; 17.8% in assay [3]; 13.3% in assay [4]; 20.6% in assay [5]; 0.15% in assay [6].
For `O=C1OCC(Cc2ccc3c(c2)OCO3)[C@H]1Cc1ccc(O)cc1` (stereo partly specified), the growth inhibition in assay [1] was 1.45%; in assay [2] it was -18%; in assay [3] it was 17.6%; in assay [4], 21.9%; in assay [5], 19.3%; in assay [6] it was -5.9%.
`CC[n+]1c(-c2ccccc2)c2cc(NCCCN)ccc2c2ccc(N)cc21`: the growth inhibition is 33% in assay [1]; 15.8% in assay [2]; 8.8% in assay [3]; 6.3% in assay [4]; 3.75% in assay [5]; 40.5% in assay [6].
For `O=C(Cl)c1cc(C(=O)Cl)cc(C(=O)Cl)c1`, the growth inhibition in assay [1] was -28.6%; in assay [2], -51.2%; in assay [3], -24.2%; in assay [4], 7.15%; in assay [5], -28.4%; in assay [6], -28.6%.
In the case of `Cc1cc([N+](=O)[O-])ccc1N=NC(=O)NNc1ccc([N+](=O)[O-])cc1C`, the growth inhibition was -0.45% in assay [1]; 5.1% in assay [2]; 8.35% in assay [3]; -33.1% in assay [4]; 4.15% in assay [5]; 23.2% in assay [6].
